In the library only some 11% were active in any assay of this set; here they are far more common.
JMJD2A Tudor – qHTS Assay for Inhibitors of JMJD2A-Tudor Domain; Lysine-specific demethylase 4A (Homo sapiens), O75164; AlphaScreen JMJD2A-Tudor / H3K4me3 peptide binding; Potency, µM (highest dose often 114 µM), without a hit: top-dose activity change, negative = inhibition, hits mostly inhibitors; 390,000 compounds, 4.4% hits; also: % is scaled to controls: 0 for no effect and ±100 for the full control effect; nearly all actives have a fitted effect of over 50% in size
PLK1 PBD block – qHTS for Inhibitors of PLK1-PDB (polo-like kinase 1 - polo-box domain): Primary Screen. Plk1 PBD binding of FITC phosphopeptide, fluorescence polarization. Potency, µM, for the others: max response, negative = inhibition, hits mostly inhibitors. 360,000 compounds, 2.8% hits. AID 720504, 2013; also: series mostly up to about 57 µM; % is scaled to controls: 0 for no effect and ±100 for the full control effect; nearly all actives have a fitted effect of over 65% in size
BAZ2B block – qHTS Assay for Inhibitors of BAZ2B. AlphaScreen BAZ2B-H3K14Ac peptide displacement. Potency, µM (series often up to 114 µM), without a hit: top-dose activity change, negative = inhibition, usual class: inhibitors. 360,000 compounds, 4.4% hits. AID 504333, 2011; also: % is scaled to controls: 0 for no effect and ±100 for the full control effect; nearly all actives have a fitted effect of over 60% in size
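Inhibition is scored as reduced AlphaScreen emission. The BAZ2B/b-H3(5-23)K14Ac complex (50 nM each) in PBS pH 7.4, 0.01% Tween-20 meets compound (up to 110 uM) for 30 min at RT before bead addition.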
HP1b chromo inh – HTS for Inhibitors of HP1-beta Chromodomain Interactions with Methylated Histone Tails | Chromobox protein homolog 1 (Homo sapiens), P83916 | AlphaScreen HP1-beta / biotin-H3K9me3 peptide binding | Potency, µM (top dose mostly 114 µM), without a hit: top-dose activity change, negative = inhibition, most hits filed as inhibitors | 390,000 compounds, 0.56% hits | AID 540317, 2011; also: nearly all actives have a fitted effect of over 70% in size
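Compound inhibition of the preformed complex between 50 nM HP1-beta and 50 nM biotinylated H3K9me3 peptide was read by AlphaScreen. Buffer was PBS pH 7.4 with 0.01% Tween-20. Incubations ran 30 min at room temperature, with 10 ug/mL donor/acceptor beads.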
G9a block – qHTS Assay for Inhibitors of Histone Lysine Methyltransferase G9a. Histone-lysine N-methyltransferase EHMT2 (Homo sapiens), Q96KQ7. G9a H3K9 monomethylation, AlphaScreen, 2 h. Potency, µM (doses to about 102 µM), for inactives: top-dose activity, negative = inhibition, most hits filed as inhibitors. 350,000 compounds, 8.8% hits. AID 504332, 2011; also: % is scaled to controls: 0 for no effect and ±100 for the full control effect; nearly all actives have a fitted effect of over 75% in size
Target sequence (Q96KQ7 913-1193 limits assumed): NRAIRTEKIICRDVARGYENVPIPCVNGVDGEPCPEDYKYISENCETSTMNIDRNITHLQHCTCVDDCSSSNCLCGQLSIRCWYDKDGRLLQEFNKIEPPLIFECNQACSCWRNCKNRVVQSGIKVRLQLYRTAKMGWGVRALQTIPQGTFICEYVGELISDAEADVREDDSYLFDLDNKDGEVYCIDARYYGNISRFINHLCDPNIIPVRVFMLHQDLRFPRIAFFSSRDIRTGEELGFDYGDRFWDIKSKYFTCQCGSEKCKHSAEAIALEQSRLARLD
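AlphaScreen detection with an anti-monomethyl H3K9 antibody quantified product after a 2 h room-temperature reaction containing 500 nM biotinylated H3K9 peptide, 20 µM SAM and 20 nM enzyme, which had been preincubated 15 min with compound.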
VDR inhibitor – Inhibitors of the vitamin D receptor (VDR): qHTS. 400,000 compounds, 0.93% hits. Potency, µM, for inactives: max response, negative = inhibition, actives largely listed as inhibitors. VDR-SRC2-3 peptide fluorescence polarization, 2 h. AID 504847, 2011. Vitamin D3 receptor (Homo sapiens), P11473; also: % is scaled to controls: 0 for no effect and ±100 for the full control effect
Target sequence (P11473 whole entry, looked up): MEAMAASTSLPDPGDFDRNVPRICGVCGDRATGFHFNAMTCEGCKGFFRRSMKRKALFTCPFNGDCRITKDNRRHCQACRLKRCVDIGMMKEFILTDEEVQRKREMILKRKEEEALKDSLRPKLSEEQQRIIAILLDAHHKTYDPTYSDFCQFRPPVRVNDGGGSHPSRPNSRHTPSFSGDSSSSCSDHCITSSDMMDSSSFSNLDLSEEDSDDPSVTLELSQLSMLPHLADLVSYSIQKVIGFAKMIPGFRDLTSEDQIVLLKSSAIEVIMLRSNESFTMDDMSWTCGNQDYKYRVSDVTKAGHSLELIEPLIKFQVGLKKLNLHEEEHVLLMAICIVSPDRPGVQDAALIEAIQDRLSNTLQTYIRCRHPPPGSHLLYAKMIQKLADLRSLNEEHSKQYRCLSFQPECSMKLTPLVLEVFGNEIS
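FP read-out; VDR + SRC2-3 coactivator peptide; 23 nl compound by pintool; 2 h RT incubation; reagents held at 4 deg C, protected from light.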
Active calls of the source: *; ! = repeats disagree; [ ] = dose if it differs, or a comment. Calls follow the shape of the dose curve; as a rule, active = well fitted curve in the direction sought with a large enough effect; inconclusive = small, poorly fitted or top-dose-only effect, or another doubt; inactive = no such curve, though single readings can be large; an effect the other way counts as inactive or inconclusive. Potency is read from the fitted curve at half-maximal effect.

`CSc1nsc(SC)c1NC(=O)N1CCCCC1` gave JMJD2A Tudor -5%, PLK1 PBD block -10%, BAZ2B block 6%, HP1b chromo inh 28%, G9a block 45µM* and VDR inhibitor -14%.
`COCCNC(=O)COC(=O)c1nsc(Cl)c1Cl` gave JMJD2A Tudor inconclusive, PLK1 PBD block 27µM*, BAZ2B block -3%[57.1 µM], HP1b chromo inh -1%, G9a block 17%[0.501 µM] and VDR inhibitor -5%.
For COc1ccc(C(=O)NCC(=O)N/N=C/C=C/c2ccccc2)cc1OC the results were JMJD2A Tudor -18%, PLK1 PBD block -3%, BAZ2B block -22%, HP1b chromo inh 29%, G9a block -25% and VDR inhibitor 7%.
`CC(C)(C)c1cc(C(=O)NNC(=O)c2ccc(Cl)cc2)no1` gave JMJD2A Tudor -3%, PLK1 PBD block -3%, BAZ2B block 2%, HP1b chromo inh 2%, G9a block inconclusive and VDR inhibitor 0%.
For Cc1ccc(SCCC(=O)NC(C)C)cc1 the results were JMJD2A Tudor 5%, PLK1 PBD block 0%, BAZ2B block 2%, HP1b chromo inh 38%, G9a block 6%[59 µM] and VDR inhibitor 2%.
O=C1NC[C@@H](CCCCN2C[C@H](Cc3ccc(O)cc3)N(CC3CCCCC3)C(=O)C2=O)N(CCc2ccccc2)C1=O was read as PLK1 PBD block -5%.
For N#C/C(=C\c1ccc(N2CCOCC2)o1)C(=O)NCC1CCCO1 (stereo unspecified) the results were JMJD2A Tudor -12%, PLK1 PBD block 80%, BAZ2B block -16%, HP1b chromo inh 23% and VDR inhibitor 0%.
For CCC1(c2ccccc2)NC(=O)N(CC(=O)N(C)Cc2c(F)cccc2Cl)C1=O (stereo unspecified) the results were JMJD2A Tudor -5%, PLK1 PBD block 0%, BAZ2B block -15%, HP1b chromo inh 29%, G9a block 45µM* and VDR inhibitor -13%.
COc1ccccc1NS(=O)(=O)c1ccc(N/N=C/c2ccccc2OCC(=O)O)c([N+](=O)[O-])c1 was read as JMJD2A Tudor 56µM*, PLK1 PBD block -29%, BAZ2B block 40µM*, HP1b chromo inh inconclusive, G9a block 20µM* and VDR inhibitor -13%.
CCN(CC)c1ccc(N=Cc2c(C)[nH]c3ccccc23)cc1 was read as JMJD2A Tudor 35µM*, PLK1 PBD block -8%, BAZ2B block 13µM*, HP1b chromo inh 32µM*, G9a block 14µM* and VDR inhibitor inconclusive.
Cc1cccc(C)c1NC(=O)CSc1nnc(NC(=O)CN2CCOCC2)s1 was read as JMJD2A Tudor 89µM*, PLK1 PBD block -7%, BAZ2B block inconclusive, HP1b chromo inh 11%, G9a block 7%[0.0925 µM] and VDR inhibitor 30%.
For Cc1ccc(S(=O)(=O)CCC(=O)OCC(=O)NC2CCS(=O)(=O)C2)cc1 (stereo unspecified) the results were JMJD2A Tudor -6%, PLK1 PBD block 2%, BAZ2B block 14%, HP1b chromo inh 16%, G9a block 20%[0.501 µM] and VDR inhibitor 3%.
Screening COc1cc(C(c2nnnn2C(C)(C)C)N2CCN(c3nc4ccccc4s3)CC2)ccc1O (stereo unspecified) returned JMJD2A Tudor inconclusive, PLK1 PBD block -24%, BAZ2B block inconclusive, HP1b chromo inh inconclusive, G9a block 2.2µM* and VDR inhibitor -20%.
`Cc1ccc(S(=O)(=O)N(C)c2nc3ccccc3[nH]c2=S)cc1` gave JMJD2A Tudor -8%[11.4 µM], PLK1 PBD block 11µM*, BAZ2B block inconclusive, HP1b chromo inh 35%, G9a block -133%[59 µM] and VDR inhibitor inconclusive.
Screening COc1ccccc1CNC(=O)CCc1c(C)nn(-c2ccc(N3CCCC3)nn2)c1C returned JMJD2A Tudor -7%, BAZ2B block -19%, HP1b chromo inh 52%, G9a block -1%[59 µM] and VDR inhibitor 10%.
Screening Nc1nc(N)c(N=Nc2ccc(S(N)(=O)=O)cc2)c(=O)[nH]1 returned JMJD2A Tudor -10%, PLK1 PBD block -1%, BAZ2B block inconclusive, HP1b chromo inh 44%, G9a block 35%[0.501 µM] and VDR inhibitor -20%.
For CC(C)(C)Cn1nc(-c2ccc(Cl)cc2)c2c(N)ncnc21 the results were VDR inhibitor -2%.
For O=c1[nH]c(/C=C/c2ccccc2Cl)nc2ccccc12 the results were JMJD2A Tudor -33%, PLK1 PBD block -15%, BAZ2B block -31%, HP1b chromo inh 27%, G9a block 10% and VDR inhibitor -6%.
`COc1ccc(C(=O)N/C(=C\c2ccccc2)C(=O)NCCCn2ccnc2)cc1` gave JMJD2A Tudor 13%, PLK1 PBD block 5%, BAZ2B block 6%, HP1b chromo inh 22%, G9a block 1% and VDR inhibitor -9%.
`CSc1ccc(S(=O)(=O)NCC(=O)OCC(=O)N2CC(C)CC(C)C2)cc1[N+](=O)[O-]` (stereo unspecified) gave JMJD2A Tudor -21%, PLK1 PBD block -15%, BAZ2B block -9%, HP1b chromo inh -9%, G9a block 50µM* and VDR inhibitor 1%.
Cc1cc(C)c2oc(C(=O)Nc3sc4c(c3C(=O)NCc3ccco3)CCCC4)cc(=O)c2c1 was read as JMJD2A Tudor -12%, BAZ2B block -3%, HP1b chromo inh 23%, G9a block -21%[59 µM] and VDR inhibitor -10%.
For CCOc1cc(C(=O)Nc2ccc(C(=O)NCCN(CC)CC)cc2)ccc1OCC(=O)N1CCOCC1 the results were JMJD2A Tudor 8%, PLK1 PBD block -5%, BAZ2B block 8%, HP1b chromo inh 40%, G9a block 50µM* and VDR inhibitor 10%.
`N#C/C(=N\Nc1ccc(S(=O)(=O)N2CCCCCC2)cc1)C(N)=S` gave JMJD2A Tudor inconclusive, PLK1 PBD block 15µM*, BAZ2B block -38%, HP1b chromo inh inconclusive, G9a block 2µM* and VDR inhibitor inconclusive.
For COc1cccc(NC(=S)/C(=C(\[O-])c2ccc(OC(F)F)cc2)[n+]2ccccc2)c1 the results were JMJD2A Tudor -30%, PLK1 PBD block -25%, BAZ2B block -31%, HP1b chromo inh 4%, G9a block 18µM* and VDR inhibitor -12%.
`CCn1c(SCC(=O)Nc2ccc(NC(C)=O)cc2)nnc1C1CC1` gave JMJD2A Tudor -11%, PLK1 PBD block -9%, BAZ2B block 22%, HP1b chromo inh 69%, G9a block -10% and VDR inhibitor 1%.
